Assay results as given in article PMC5540273 (PLoS ONE, 2017).

Tests used:
Settings in all cases: concentration: 1 μM,replicates: in singlicate; n = 1
[1] = test system: CSNK1G1
[2] = test system: CSNK1G2
[3] = test system: CSNK1G3
[4] = test system: CSNK2A1
[5] = test system: CSNK2A2
[6] = test system: T1, CTK
T1 construct: gene MATK

[7] = test system: DAPK1
[8] = test system: DAPK2
[9] = test system: DAPK3
[10] = test system: T2, DCAMKL1
T2 construct: gene DCLK1
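Note: KINOMEscan kinase panel screen.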

Compound | %Inh [1] [%] | %Inh [2] [%] | %Inh [3] [%] | %Inh [4] [%] | %Inh [5] [%] | %Inh [6] [%] | %Inh [7] [%] | %Inh [8] [%] | %Inh [9] [%] | %Inh [10] [%]
Cc1ccc(Nc2ccnc(Nc3ccc4c(c3)CS(=O)(=O)C4)n2)cc1O.Cl [GW579362] | 10 | 0 | 19 | 63 | 84 | 25 | 63 | 38 | 70 | 25
Cc1cccc(-c2nc(Nc3ccncc3)c3sccc3n2)n1 [GW869641] | 0 | 1 | 13 | 6 | 30 | 20 | 18 | 11 | 36 | 0
CC(C(=O)NC1CCN(c2ccnc(Nc3ccc(F)cc3)n2)C1)c1ccc(Cl)cc1 (centres unmarked) [GSK1379713] | 0 | 0 | 18 | 1 | 0 | 0 | 0 | 0 | 0 | 0
Cn1ccc2ncnc(Oc3ccc(NC(=O)Nc4cncc(C(F)(F)F)c4)c(Cl)c3)c21 | 0 | 5 | 0 | 0 | 0 | 0 | 0 | 0 | 0 | 0
Cc1n[nH]c2cc(Nc3ccnc(Nc4cccc(CN5CCOCC5)c4)n3)ccc12 [GW682569] | 0 | 0 | 22 | 31 | 27 | 0 | 58 | 25 | 68 | 4
NC(=O)c1ccc(-c2cc3ncnc(SCC(=O)O)c3s2)cc1 | 0 | 17 | 4 | 74 | 78 | 0 | 0 | 0 | 5 | 20
O=C1NCCc2[nH]c(-c3ccncc3)cc21 | 51 | 93.7 | 83 | 64 | 59 | 24 | 77 | 66 | 81 | 16
CCCC(=O)Nc1n[nH]c2ncccc12 [SB-601436] | 0 | 0 | 7 | 1 | 0 | 30 | 0 | 0 | 0 | 0
CS(=O)(=O)c1cccc(CNc2nc(Nc3ccc4c(c3)[C@@H]3C[C@@H]4CNC3=O)ncc2C(F)(F)F)c1 | 0 | 23 | 81 | 34 | 64 | 0 | 27 | 0 | 9 | 48
CNC(=O)c1ccccc1Nc1nc(Nc2cccc(CS(C)(=O)=O)c2)ncc1C.O=CO [GSK1520489] | 27 | 61 | 26 | 92.3 | 98.6 | 38 | 89 | 57 | 81 | 37
CC(=O)Nc1nc2cnc(Nc3cc(NC(=O)c4cccc(CC(C)(C)C#N)c4)ccc3C)nc2s1 | 14 | 1 | 0 | 21 | 21 | 0 | 0 | 0 | 4 | 26
Cl.Cl.NC[C@H](CC1CCCCC1)NC(=O)c1ccc(-c2ccnc3[nH]ccc23)s1 [GSK1581428] | 29 | 72 | 64 | 8 | 0 | 9 | 49 | 12 | 32 | 0
C[C@@H](Oc1cc(-n2cnc3cc(-c4ccncc4)ccc32)sc1C(N)=O)c1ccccc1Cl [GSK479719] | 13 | 0 | 23 | 0 | 35 | 21 | 61 | 30 | 22 | 0
CC(=O)c1c(-c2ccncc2)[nH]c(-c2ccncc2)c1C [GW493036] | 84 | 98.6 | 98.6 | 0 | 8 | 0 | 0 | 0 | 19 | 25
CCn1c(-c2nonc2N)nc2cncc(CNC3CCNCC3)c21.Cl [SB-747651] | 24 | 0 | 0 | 0 | 0 | 0 | 41 | 0 | 27 | 7
CN(c1ccc2c(c1)nc(NCc1ccc(F)cc1)n2C)c1ccnc(Nc2ccc(CS(C)(=O)=O)cc2)n1.Cl [GW813244] | 0 | 6 | 0 | 0 | 24 | 14 | 5 | 7 | 0 | 28
Cn1ccc2ncnc(Oc3ccc(NC(=O)Nc4cnn(C(C)(C)C)c4)c(Cl)c3)c21 | 0 | 32 | 0 | 0 | 38 | 20 | 8 | 0 | 0 | 10
